Source: PubChem BioAssay AID1963576 (National Center for Advancing Translational Sciences (NCATS), 2024)
Screen size: about 46,000 compounds; about 60 (0.1%) were called active. A call without a number means that no potency is given here. Roughly 3% stayed inconclusive and do not appear here. Calls come from the whole dose curve; as a rule, active = well fitted inhibition curve with a large enough effect; inconclusive = small, poorly fitted or top-dose-only effect; inactive = no such curve, though single readings can be large or run the other way. For the sample, actives were picked, then their nearest neighbours and some compounds at random.

assay: Primary qHTS assay for Inhibitors of ovarian cancer metastasis using an organotypic tumor microenvironment (TME) model.; note: nearly all actives have a fitted effect of over 65% in size;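 for potency: count of GFP cancer cells still attached after washing and fixation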; conditions: SKOV3ip1-GFP adhesion/invasion on 3D omental model, fluorescence; series mostly up to 45.8 µM
Text: PI: Ernst Lengyel MD., Ph.D. Department of Obstetrics and Gynecology, Section of Gynecologic Oncology University of Chicago Medicine, Chicago, Illinois. The tumor microenvironment (TME) is a key determinant of metastatic efficiency. We performed a quantitative high-throughput screen (qHTS) of diverse medicinal chemistry tractable scaffolds (44,420 compounds) and pharmacologically active small molecules (386 compounds) using a layered organotypic, robust assay representing the ovarian cancer metastatic TME. This 3D model contains primary human mesothelial cells, fibroblasts, and extracellular matrix, to which fluorescently labeled ovarian cancer cells are added. Initially, 100 compounds inhibiting ovarian cancer adhesion/invasion to the 3D model in a dose-dependent manner were identified. Of those, eight compounds were confirmed active in five high-grade serous ovarian cancer cell lines and were further validated in secondary in vitro and in vivo biological assays. […] Specifically, NCGC00117362 and PP-121 inhibited ovarian cancer adhesion, invasion, and proliferation, whereas milciclib inhibited ovarian cancer invasion and proliferation. […] To evaluate the clinical potential of NCGC00117362, structure - activity relationship studies were performed. […] The three compounds identified have promise as therapeutics for prevention and treatment of ovarian cancer metastasis.
PROTOCOL TABLE (as described by Inglese J, Shamu CE and Guy RK. 2007) SEQUENCE No. (e.g., 1, 2, 3, etc.); […] (e.g., Cells, Incubation, Reagent, etc.); VALUE; DESCRIPTION. 1; Cells; 4 uL; primary human omental fibroblast, black, clear bottom, low base, 1536-well Aurora assay plate. 2; Incubation; 48 hr; 37C. 3; Cells; 3 uL; 1,200 SKOV3ip1-GFP cells. 4; Compounds; 23nL; acoustic dispenser. 5; Incubation; 2 hr; room temperature. 6; Incubation; 16 hr; 37C. 7; Wash; 5 uL; 1x PBS. 8; Fixing; 5 uL; 4% paraformaldehyde (PFA). 9; Incubation; 15 min; room temperature 10; Wash, 5 uL; 1x PBS. 11; Detection; Fluorescence, excitation filter 488 nm, emission filter 509 nm. NOTES (numbers refer to Sequence numbers above) 1. For the 1,536-well format, 40 primary human omental fibroblasts and 400 mesothelial cells were seeded with 0.02 µg fibronectin and 0.02 µg collagen type I in 4 µL of growth media (2.3 mm2; Supplementary Fig. S1A). 2. Assay plates were incubated for 48 hours at 37 C. 3. After incubation, 1,200 SKOV3ip1-GFP were seeded in 3 µL of serum-free media (growth media minus FBS) on top of primary human omental cells. 4. Compounds or controls were added to each well immediately after the addition of the cancer cells. Compounds were screened in four doses (0.36-46 µmol/L), and the plates contained the positive control (Tomatine) in eight doses (0.035-75 µmol/L) and DMSO (equal volume controls) 5 - 6. The plates were incubated at room temperature for 2 hours and then at 37 degrees C for 16 hours. 7 - 10. Following incubation, the media were aspirated and each well washed with PBS (5 µL) and then fixed with 4% paraformaldehyde (PFA; 5 µL). After 15 minutes, the PFA solution was aspirated, PBS (5 µL) was added. 11. The number of GFP-labeled cells analyzed using a fluorescent cytometer TTP LabTech Acumen eX3 using 488 nm excitation filter and 509 nm emission filter. Data was normalized to the DMSO treated for negative and Tomatine treated wells for positive control. REFERENCES: Inglese J, Shamu CE and Guy RK, Reporting data from high throughput screening of small molecule libraries, Nature Chemical Biology, 2007, 3(8): 438-441. doi.org/10.1038/nchembio0807-438. Yasgar A, Shinn P, Jadhav A, Auld DS, Michael S, Zheng W, Austin CP, Inglese J and Simeonov A, Compound Management for Quantitative High-Throughput Screening. J. Assoc. Lab. Auto., 2008, 13: 79-89. doi: 10.1016/j.jala.2007.12.004.
Potency is the fitted concentration of half-maximal effect.

Row | Structure (SMILES) | Potency
1 | Cc1ccc(C)c(Cn2c(C)c(CNCc3ccc(F)cc3)c(C(=O)O)c2C)c1 | inactive
2 | CCc1ccc(S(=O)(=O)c2nnn3c2nc(N2CCN(CC)CC2)c2sccc23)cc1 | inactive
3 | CN(C(=O)CSc1nnc(NC(=O)Nc2ccccc2)s1)c1ccccc1 | inactive
4 | CCCCOc1ccc(CNC(=O)c2ccc3c(c2)N(C)C(=O)C2CCCCN32)cc1 (stereo not given) | inactive
5 | Cc1ccc(Nc2nc3ccccc3nc2-n2nc(C)cc2C)c(Cl)c1 | inactive
6 | CO[C@H]1O[C@@H]2O[C@@]3(C)CC[C@@H]4[C@@H](C)CC[C@@H]([C@H]1C)[C@@]24OO3 | inactive
7 | CC=CC[C@@H](C)C(=O)[C@H]1C(=O)N[C@@H](C(C)C)C(=O)N(C)CC(=O)N(C)[C@@H](CC(C)C)C(=O)N[C@@H](C(C)C)C(=O)N(C)[C@@H](CC(C)C)C(=O)N[C@@H](C)C(=O)N[C@H](C)C(=O)N(C)[C@@H](CC(C)C)C(=O)N(C)[C@@H](CC(C)C)C(=O)N(C)[C@@H](C(C)C)C(=O)N1C | inactive
8 | Cc1cccc(OCCCC(=O)Nc2sc3c(c2C(N)=O)CCC(C)C3)c1 (stereo not given) | inactive
9 | COc1ccc(-c2cc(C(F)(F)F)n3nc(-c4ccccc4)cc3n2)cc1OC | inactive
10 | Cc1ccc2nc(NC(=O)c3nc(SCc4ccccc4F)ncc3Cl)sc2c1 | inactive
11 | O=C(CCC(=O)N1CC2CCCN2c2ccccc21)NCc1ccccc1Cl (stereo not given) | inactive
12 | CC(NC(=O)c1cc2c(=O)n3ccccc3nc2n(C(C)C)c1=N)c1ccccc1 (stereo not given) | inactive
13 | CN(CC(=O)Nc1ccccc1F)S(=O)(=O)c1ccc2c(c1)c(=O)n(C)c(=O)n2C | inactive
14 | CCN1CCN(c2cc(C)c3cc(NC(=O)c4cc(Cl)ccc4OC)ccc3n2)CC1 | 3.55 µM (active)
15 | CCOC(=O)c1ccccc1NC(=O)c1sc2nc(-c3ccc(F)cc3)cn2c1C | inactive
16 | O=C(Cn1nc(C(F)(F)F)c2c1CCCC2)Nc1ccc(Cl)cc1 | inactive
17 | CCOc1ccccc1N(C)C(=O)c1cc2c(s1)-c1ccccc1OC2 | inactive
18 | Cc1cccc(NC(=O)c2nnn(CC(=O)Nc3ccc(C(C)C)cc3)c2N)c1C | inactive
19 | Cc1ccc(OC(=O)CSc2nnc(-c3cccs3)o2)cc1 | inactive
20 | Cc1cccc(N(C)C(=O)c2cc(S(=O)(=O)N3CCCCC3)c[nH]2)c1 | inactive
21 | CON=C(C(=O)N[C@@H]1C(=O)N2C(C(=O)OCOC(=O)C(C)(C)C)=C(C=Cc3scnc3C)CS[C@H]12)c1csc(N)n1 | inactive
22 | Cc1ccc(NC(=O)c2nc(S(=O)(=O)Cc3cccc(C)c3)ncc2Cl)cc1 | 3.16 µM (active)
23 | COc1ccc(-c2cn3c(n2)sc2cc(C(=O)Nc4ccc(F)cc4)ccc23)cc1 | inactive

Row | Structure (SMILES) | Potency
24 | CSc1ccc(CCNC(=O)c2cnn(-c3ccccc3)c2-n2cccc2)cc1 | inactive
25 | COc1cc(Nc2nc(-c3ccc(OC)c(OC)c3)nc3ccccc23)cc(OC)c1 | 10 µM (active)
26 | Cc1ccc2nc(N3CCN(c4cccc(Cl)c4)CC3)c3nnnn3c2c1 | inactive
27 | COc1cc(OC)cc(C(=O)Nc2cc3nn(-c4ccccc4)nc3cc2Cl)c1 | inactive
28 | Cc1nc2c(-c3ccccc3)c(C)nn2c(C)c1CCC(=O)NCCc1ccccc1 | inactive
29 | CCOC(=O)C1CCN(c2ncnc3c2c(-c2ccccc2)cn3-c2cccc(C)c2)CC1 | inactive
30 | Cc1nnc(SCC(=O)NCc2ccccc2Cl)c2nn(-c3ccccc3)c(C)c12 | inactive
31 | N#Cc1nc(/C=C/c2ccc(F)cc2)oc1NCc1ccc(F)cc1 | inactive
32 | CCOC(=O)C1CCC(CN(Cc2ccc(OC)cc2)S(=O)(=O)c2ccc(F)c(C(=O)Nc3cc(C)ccc3C)c2)CC1 (stereo not given) | inactive
33 | COc1ccc(CN2CCc3nc(Nc4ccccc4)ncc3C2)c(OC)c1OC | inactive
34 | O=C(CCc1ccccc1)NCc1ccc2c(c1)CCN2C(=O)c1ccccc1 | inactive
35 | CCOc1ccc(NC(=O)CCc2c(C)nn(-c3ccc(N4CCCC4)nn3)c2C)cc1 | inactive
36 | O=C(CN1c2ccccc2S(=O)(=O)c2ccccc21)Nc1cccc(C(F)(F)F)c1 | inactive
37 | Cc1ccc(CNC(=O)CCc2c(C)nn(-c3ccc(N4CCCC4)nn3)c2C)cc1 | inactive
38 | CCc1ccc(NC(=O)CSc2nc3c([nH]c4ccccc43)c(=O)n2-c2cccc(OC)c2)cc1 | inactive
39 | Cc1ccc(-c2nn3c(=O)cc(CN4CCN(C(=O)Nc5cccc(C(F)(F)F)c5)CC4)nc3s2)cc1 | inactive
40 | CCOC(=O)N1CCN([N+]([O-])=NOc2ccc([N+](=O)[O-])cc2[N+](=O)[O-])CC1 | inactive
41 | COc1cc2ccccc2cc1C(=O)Nc1cccc(-c2nc3ccccc3o2)c1 | inactive
42 | O=C(CCSCc1cccc(F)c1)NCc1ccccc1 | inactive
43 | CCc1cccc(NC(=O)CN(c2ccc(C)c(C)c2)S(=O)(=O)c2ccsc2C(=O)OC)c1 | inactive
44 | O=C(Cn1nc(Cc2cccnc2)c2ccccc2c1=O)N1CCN(c2ccccc2F)CC1 | inactive
45 | Cc1ccc(CNS(=O)(=O)c2ccc(C(=O)N(C)C)s2)cc1 | inactive
46 | COc1ccccc1-c1nnc(SCC(N)=O)o1 | inactive

Row | Structure (SMILES) | Potency
47 | Cc1ccc(Cn2c(CNC(=O)Cc3cccc(C)c3)nc3cccnc32)cc1 | inactive
48 | O=C(CCCn1c(=O)c2cccn2c2cccnc21)NCc1ccc(F)cc1 | inactive
49 | Fc1ccc(-n2ncc3c(Nc4ccc(Oc5ccccc5)cc4)ncnc32)cc1 | inactive
50 | CN1CCN(C2(CNC(=O)COc3ccc(C(C)(C)C)cc3)CCCCC2)CC1 | inactive
51 | CCc1ccc(S(=O)(=O)c2nnn3c2nc(NCc2ccccc2OC)c2cc(Cl)ccc23)cc1 | inactive
52 | CC=CCC=CCCC(=O)[C@H]1O[C@@H]1C(N)=O | inactive
53 | COc1ccc(C(=O)Nc2ccc3nc(N4CCCCC4)cc(C)c3c2)cc1OC | inactive
54 | COc1ccc(CNC(=O)CSc2nc3ccccc3nc2Cc2ccccc2)cc1 | inactive
55 | CCC(C(=O)Nc1cc(OC)ccc1OC)n1c(=O)c(C(F)(F)F)nc2ccccc21 (stereo not given) | inactive
56 | COc1ccc(CCNC(=O)c2cnc3sc(N4CCCCCC4)nn3c2=O)cc1OC | inactive
57 | CCSc1ncc(Cl)c(C(=O)Nc2cc(C)ccc2C)n1 | inactive
58 | CCOc1ccc(NC(=O)c2c(NC(=O)Cc3ccccc3)sc3c2CCCCC3)cc1 | inactive
59 | O=C(CC1C(=O)N(c2ccccc2)C(=O)N1CCc1cccs1)Nc1ccc(F)cc1 (stereo not given) | inactive
60 | Cc1ccc2c(c1)N(C(=O)Nc1ccc(Br)cc1F)CCO2 | inactive
61 | CC(C(C)N1CC(=O)NC(=O)C1)N1CC(=O)NC(=O)C1 (stereo not given) | inactive
62 | CCCCCn1c(=O)[nH]c2cc(C(=O)Nc3cc(C)cc(C)c3)ccc2c1=O | inactive
63 | Cc1cccc(NC(=O)c2cc3c(C)nn(-c4ccccc4)c3s2)c1 | inactive
64 | COc1ccc(C2CC(=O)Nc3c2c(=O)nc2c(C)cccn32)cc1OC (stereo not given) | inactive
65 | CCOC(=O)c1cc2c(=O)n3ccccc3nc2n(Cc2ccco2)c1=NC(=O)c1ccc(F)cc1 | inactive
66 | CC(C)(C)OC(=O)N1CCC(c2c(C(=O)N3CCN(c4cccc(Cl)c4)CC3)cnn2-c2cccc(Cl)c2)CC1 | inactive
67 | Cc1cccc(NC(=O)C2CCN(S(=O)(=O)c3c(C)noc3/C=C/c3ccco3)CC2)c1 | inactive
68 | O=C(NCCc1ccccc1)c1ccc2c(c1)N(Cc1ccc(F)cc1)C(=O)c1ccccc1S2(=O)=O | inactive
69 | CSc1ncc(Cl)c(C(=O)Nc2ccc(S(=O)(=O)N3CCCC(C)C3)cc2)n1 (stereo not given) | inactive

Row | Structure (SMILES) | Potency
70 | CCc1ccccc1NC(=O)CCOc1ccccc1 | inactive
71 | C[C@]12CCC3=C4CCC(=O)C=C4CC[C@@H]3[C@H]1CC[C@@]2(O)CC#N | inactive
72 | Cc1ccc(-n2c(SCC(=O)Nc3cccc(F)c3)nc3c(oc4ccccc43)c2=O)cc1C | inactive
73 | COc1cc2nc(SCC(=O)Nc3ccccc3F)n3nc(-c4ccccc4)nc3c2cc1OC | inactive
74 | COc1ccc(NC(=O)COCc2cc(-c3ccco3)on2)cc1 | inactive
75 | COCCCNC(=O)CN1C(=O)CSc2ccc(S(=O)(=O)N3CCOCC3)cc21 | inactive
76 | COc1ccc(NC(=O)c2cnc(Nc3ccc(C)c(Cl)c3)c3ccccc23)cc1OC | inactive
77 | Cc1nn(-c2ccc(N3CCCCC3)nn2)c(C)c1CCC(=O)NCc1ccc(F)cc1 | inactive
78 | CCc1nccn1S(=O)(=O)c1cc(Br)ccc1Br | inactive
79 | Cc1ccc(-n2ncc3c(NCCCn4ccnc4)ncnc32)cc1Cl | inactive
80 | O=S(=O)(NCCS(=O)(=O)N1CCN(c2ccccc2)CC1)c1ccc(Cl)cc1 | inactive
81 | Cc1ccc(NC(=O)CCCn2c(=O)c3cccn3c3ccccc32)cc1Cl | inactive
82 | COc1ccc(/C=C/c2nc(C#N)c(NCc3ccc(F)cc3)o2)cc1OC | inactive
83 | CCOC(=O)c1c(N)n(-c2cccc(C)c2C)c2nc3ccccc3nc12 | inactive
84 | COc1ccc2c(c1)CCc1c(C(=O)Nc3cc(C)ccc3O)noc1-2 | inactive
85 | Cc1ccc2nc(COc3ccc(NC(=O)COc4ccccc4F)cc3)cc(=O)n2c1 | inactive
86 | Cc1ccc(S(=O)(=O)N2CCC(C(=O)Nc3cc(C)ccc3C)CC2)cc1 | inactive
87 | CO[C@H]1C[C@@H]2CC[C@@H](C)[C@@](O)(O2)C(=O)C(=O)N2CCCC[C@@H]2C(=O)O[C@H]([C@@H](C)C[C@@H]2CC[C@H](O)[C@H](OC)C2)CC(=O)[C@H](C)C=C(C)[C@@H](O)[C@@H](OC)C(=O)[C@H](C)C[C@H](C)C=CC=CC=C1C | inactive
88 | Cc1ccc(/C=C(\C#N)C(=O)Nc2cc(C)ccc2C)cc1 | inactive
89 | CCc1nc2nc(C)cc(Nc3ccc(F)c(Cl)c3)n2n1 | inactive
90 | Cc1cccc(N2CCN(C(=O)c3cc4c(=O)oc5ccccc5c4s3)CC2C)c1 (stereo not given) | inactive
